Experimental data: the supplement of paper PMC7858590
“And” between values parts separate entries of the source, which are not always exact repeats. Equal values may be shown once. The full ranking holds about 3,800 compounds; the median of “cell shape (eccentricity) Z-score vs DMSO control” is about 1.1, and the lowest 2% start at about -4.7. For the sample, the lowest values were picked, then their nearest neighbours and some compounds at random.

Test system: human monocyte-derived macrophages (M0)
Assay: cell shape (eccentricity) Z-score vs DMSO control; higher = more elongated, M2-like morphology
Conditions: 20 µM; 24 h; macrophage state: M0 (M-CSF)

Row | SMILES | cell shape (Z-score)
1 | C/C=C(/C)C(=O)O[C@H]1C=C(C)C[C@H](OC(=O)c2ccc(O)cc2)C2[C@](O)(C(C)C)CC[C@@]21C (stereo partly specified) | -3.37
2 | CC1(C)CC[C@]2(C(=O)O)CC[C@]3(C)C(=CCC4[C@@]5(C)CC[C@H](O[C@@H]6OC[C@H](O)[C@H](O)[C@H]6O)[C@@](C)(CO)C5CC[C@]43C)C2C1 (stereo partly specified) | -2.37
3 | Cc1cc(C(C)(C)CC(C)(C)C)ccc1OCCOCC[N+](C)(C)Cc1ccccc1 | -4.7
4 | CC(=O)OC1C(=O)C2(C)C(O)CC3OCC3(OC(C)=O)C2C(OC(=O)c2ccccc2)C2(O)CC(OC(=O)C(O)C(NC(=O)c3ccccc3)c3ccccc3)C(C)=C1C2(C)C (stereo unspecified) | -3.69
5 | CC#CCOC(=O)c1c(C)nc2sc3c(c2c1N)CCC(O)C3 (stereo unspecified) | -0.105
6 | O=C(Cc1ccc(O)cc1)OC1[C@@H](O)[C@@H](O)C(OC(=O)Cc2ccc(O)cc2)[C@H](O)[C@@H]1O (stereo partly specified) | 2.31
7 | COC(=O)C1=C(C)NC(C)=C(C(=O)OCCCN2CCC(c3ccccc3)(c3ccccc3)CC2)[C@H]1c1cccc([N+](=O)[O-])c1 | 1.82
8 | O=C1c2cccc(O)c2C(=O)c2c(O)cccc21 | 3.05
9 | Nc1ccccc1NC(=O)c1ccc(CNc2nccc(-c3cccnc3)n2)cc1 | -11.8
10 | Cc1cc(C)c(CNC(=O)c2cc(-c3ccc(N4CCNCC4)nc3)cc3c2cnn3C(C)C)c(=O)[nH]1 | 3.48
11 | Nc1ccc(S(=O)(=O)NC(=O)c2ccccc2)cc1 | 0.441
12 | Nc1cc(-c2ccncc2)c[nH]c1=O | 0.0533
13 | CC(C)=CCc1c(O)cc(O)c2c1OC(c1ccc(O)c(O)c1)CC2=O (stereo unspecified) | 1.24
14 | CC1(C)CC[C@]2(C(=O)O[C@@H]3O[C@H](CO[C@@H]4O[C@H](CO)[C@@H](O)[C@H](O)[C@H]4O)[C@@H](O)[C@H](O[C@@H]4O[C@H](CO)[C@@H](O)[C@H](O)[C@H]4O)[C@H]3O)CC[C@]3(C)C(=CCC4[C@@]5(C)CC[C@H](O)[C@@](C)(C(=O)O)C5CC[C@]43C)C2C1 (stereo partly specified) | 1.07
15 | c1ccc2cc(C3=NCCN3)ncc2c1 | -4.69
16 | CC(=O)O[C@H]1C(=O)[C@@]2(C)C([C@H](OC(=O)c3ccccc3)[C@]3(O)C[C@H](OC(=O)[C@H](O)[C@@H](NC(=O)c4ccccc4)c4ccccc4)C(C)=C1C3(C)C)[C@]1(OC(C)=O)CO[C@@H]1C[C@@H]2O (stereo partly specified) | -4.41 and -4.29 and -4.69
17 | Cc1[nH]c2ccccc2c1CCNCc1ccc(/C=C/C(=O)NO)cc1 | 4.88 and 5.32
18 | CNCC[C@@H](Oc1ccccc1C)c1ccccc1 | 0.617
19 | COc1ccc(C(=C2C(=O)Nc3ccccc32)c2ccc(OC)cc2)cc1 | 1.61
20 | O=C1c2ccccc2-c2nc3nonc3nc21 | -6.25
21 | CCOc1ccc(Cc2cc([C@@H]3O[C@H](CO)[C@@H](O)[C@H](O)[C@H]3O)ccc2Cl)cc1 | -0.0179
